Experimental findings from article PMC11006913 are described below.

Positions count from the first letter of the chain named.

Holding throughout (test): PBM; 200 nM protein, PBS
Holding throughout (conditions): dsDNA, one strand shown

Test [1] deals with HOXB4 (Homo sapiens, UniProt P17483 148-234).
For test [2], the target named is HOXA4 (Homo sapiens, UniProt Q00056 201-287, W262R).
Another test has as its target T1, VENTX (Homo sapiens, UniProt O95231 78-163, Y115F).
T1 sequence: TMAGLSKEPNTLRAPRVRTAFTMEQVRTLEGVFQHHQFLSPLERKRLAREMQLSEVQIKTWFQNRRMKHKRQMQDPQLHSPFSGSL

In test [3] the target is HOXA2 (Homo sapiens, UniProt O43364 129-215, R185T).
HOXA2 (Homo sapiens, UniProt O43364 129-215, R185T), sequence (O43364 129-215 R185T): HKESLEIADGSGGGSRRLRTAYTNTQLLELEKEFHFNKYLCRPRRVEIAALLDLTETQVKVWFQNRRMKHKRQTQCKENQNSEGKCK
Test [4] deals with HOXA4 (Homo sapiens, UniProt Q00056 201-287, R217L).
HOXA4 (Homo sapiens, UniProt Q00056 201-287, R217L), sequence (Q00056 201-287 R217L): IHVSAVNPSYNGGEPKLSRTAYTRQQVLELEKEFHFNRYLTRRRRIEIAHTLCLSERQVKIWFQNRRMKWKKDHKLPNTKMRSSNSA
Test [5] deals with HOXB4 (Homo sapiens, UniProt P17483 148-234, V174I).
HOXB4 (Homo sapiens, UniProt P17483 148-234, V174I), sequence (P17483 148-234 V174I): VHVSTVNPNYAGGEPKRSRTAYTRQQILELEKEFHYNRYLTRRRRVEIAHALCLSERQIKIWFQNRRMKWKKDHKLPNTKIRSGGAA
For test [6], the target named is HOXA2 (Homo sapiens, UniProt O43364 129-215, R185K).
HOXA2 (Homo sapiens, UniProt O43364 129-215, R185K), sequence (O43364 129-215 R185K): as the sequence (O43364 129-215 R185T) above, with T57K counted along it
The target in test [7] is HOXA4 (Homo sapiens, UniProt Q00056 201-287).
HOXA4 (Homo sapiens, UniProt Q00056 201-287), sequence (Q00056 201-287): as the sequence (Q00056 201-287 R217L) above, with L17R counted along it
Test [8] deals with VAX1 (Homo sapiens, UniProt Q5SQQ9 86-172).
VAX1 (Homo sapiens, UniProt Q5SQQ9 86-172), sequence (Q5SQQ9 86-172): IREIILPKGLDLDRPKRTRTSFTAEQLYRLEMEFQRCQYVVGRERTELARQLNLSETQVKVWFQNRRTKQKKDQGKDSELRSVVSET
Test [9] deals with VAX1 (Homo sapiens, UniProt Q5SQQ9 86-172, T142I).
VAX1 (Homo sapiens, UniProt Q5SQQ9 86-172, T142I), sequence (Q5SQQ9 86-172 T142I): as the sequence (Q5SQQ9 86-172) above, with T57I counted along it
The target in test [10] is HOXA2 (Homo sapiens, UniProt O43364 129-215, Y150S).
HOXA2 (Homo sapiens, UniProt O43364 129-215, Y150S), sequence (O43364 129-215 Y150S): as the sequence (O43364 129-215 R185T) above, with Y22S, T57R counted along it
Test [11] deals with HOXA4 (Homo sapiens, UniProt Q00056 201-287, W262F).
HOXA4 (Homo sapiens, UniProt Q00056 201-287, W262F), sequence (Q00056 201-287 W262F): as the sequence (Q00056 201-287 R217L) above, with L17R, W62F counted along it
For test [12], the target named is HOXA2 (Homo sapiens, UniProt O43364 129-215).
HOXA2 (Homo sapiens, UniProt O43364 129-215), sequence (O43364 129-215): as the sequence (O43364 129-215 R185T) above, with T57R counted along it
The target of test [13] is VAX1 (Homo sapiens, UniProt Q5SQQ9 86-172, K157R).
VAX1 (Homo sapiens, UniProt Q5SQQ9 86-172, K157R), sequence (Q5SQQ9 86-172 K157R): as the sequence (Q5SQQ9 86-172) above, with K72R counted along it
The target of test [14] is HOXC9 (Homo sapiens, UniProt P31274 178-260, K195R).
HOXC9 (Homo sapiens, UniProt P31274 178-260, K195R), sequence (P31274 178-260 K195R): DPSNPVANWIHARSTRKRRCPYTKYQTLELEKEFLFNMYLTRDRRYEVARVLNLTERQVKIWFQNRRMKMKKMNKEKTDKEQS
Test [15] concerns the target HOXC9 (Homo sapiens, UniProt P31274 178-260).
Test [16] deals with HOXC9 (Homo sapiens, UniProt P31274 178-260, R193K).
HOXC9 (Homo sapiens, UniProt P31274 178-260, R193K), sequence (P31274 178-260 R193K): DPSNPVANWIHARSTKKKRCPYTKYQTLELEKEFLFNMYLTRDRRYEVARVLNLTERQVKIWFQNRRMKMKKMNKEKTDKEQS
Test [17] concerns the target HOXC9 (Homo sapiens, UniProt P31274 178-260, R222W).
Test [18] concerns the target T2, PAX4 (Homo sapiens, UniProt O43316 9-242, R200K).
T2 sequence: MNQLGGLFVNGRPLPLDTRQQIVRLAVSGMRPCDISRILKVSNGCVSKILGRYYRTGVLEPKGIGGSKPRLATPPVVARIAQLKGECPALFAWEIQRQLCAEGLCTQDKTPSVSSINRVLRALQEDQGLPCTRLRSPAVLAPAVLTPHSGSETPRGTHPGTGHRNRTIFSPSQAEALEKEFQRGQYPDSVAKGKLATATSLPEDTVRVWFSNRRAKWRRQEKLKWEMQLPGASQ

The target in test [19] is T3, PAX4 (Homo sapiens, UniProt O43316 9-242).
T3 sequence: T2 sequence with K192R

Test [20] addresses MSX2 (Homo sapiens, UniProt P35548 130-214, R199I).
Test [21] deals with T4, PAX4 (Homo sapiens, UniProt O43316 9-242, R200Q).
T4 sequence: T2 sequence with K192Q

Test [22] concerns the target T5, PAX4 (Homo sapiens, UniProt O43316 9-242, F177V).
T5 sequence: T2 sequence with F169V, K192R

Test [23] deals with MSX2 (Homo sapiens, UniProt P35548 130-214).
MSX2 (Homo sapiens, UniProt P35548 130-214), sequence (P35548 130-214): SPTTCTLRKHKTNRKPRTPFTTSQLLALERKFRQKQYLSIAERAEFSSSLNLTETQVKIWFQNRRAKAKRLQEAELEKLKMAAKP
The target of test [24] is T6, PAX4 (Homo sapiens, UniProt O43316 9-242, F177Y).
T6 sequence: T2 sequence with F169Y, K192R

The target in test [25] is MSX2 (Homo sapiens, UniProt P35548 130-214, F161Y).
MSX2 (Homo sapiens, UniProt P35548 130-214, F161Y), sequence (P35548 130-214 F161Y): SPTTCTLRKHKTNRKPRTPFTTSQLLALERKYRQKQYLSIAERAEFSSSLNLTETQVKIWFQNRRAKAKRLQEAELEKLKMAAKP
Test [26] has as its target T7, PAX4 (Homo sapiens, UniProt O43316 9-242, R227W).
T7 sequence: T2 sequence with K192R, R219W

HOXB4 (Homo sapiens, UniProt P17483 148-234), sequence (P17483 148-234): as the sequence (P17483 148-234 V174I) above, with I27V counted along it
HOXA4 (Homo sapiens, UniProt Q00056 201-287, W262R), sequence (Q00056 201-287 W262R): as the sequence (Q00056 201-287 R217L) above, with L17R, W62R counted along it
HOXC9 (Homo sapiens, UniProt P31274 178-260, R222W), sequence (P31274 178-260 R222W): as the sequence (P31274 178-260 R193K) above, with K16R, R45W counted along it
HOXC9 (Homo sapiens, UniProt P31274 178-260), sequence (P31274 178-260): as the sequence (P31274 178-260 R193K) above, with K16R counted along it
MSX2 (Homo sapiens, UniProt P35548 130-214, R199I), sequence (P35548 130-214 R199I): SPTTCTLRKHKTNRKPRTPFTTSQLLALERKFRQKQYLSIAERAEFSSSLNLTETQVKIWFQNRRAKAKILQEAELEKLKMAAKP

As to CCTAATGA, the binding signal with HOXB4 [1] was 13 upbm affinity estimate (log intensity, higher = more binding, comparable within an allelic series); with HOXA4 [2], 10.5 upbm affinity estimate (log intensity, higher = more binding, comparable within an allelic series); with VENTX, 11.5 upbm affinity estimate (log intensity, higher = more binding, comparable within an allelic series); with HOXA2 [3] it was 12.7 upbm affinity estimate (log intensity, higher = more binding, comparable within an allelic series); with HOXA4 [4] it was 11.7 upbm affinity estimate (log intensity, higher = more binding, comparable within an allelic series); in the test with HOXB4 [5], 13.6 upbm affinity estimate (log intensity, higher = more binding, comparable within an allelic series). Also, the binding signal with HOXA2 [6] is 13.4 upbm affinity estimate (log intensity, higher = more binding, comparable within an allelic series); with HOXA4 [7], 13.7 upbm affinity estimate (log intensity, higher = more binding, comparable within an allelic series); with VAX1 [8], 13.2 upbm affinity estimate (log intensity, higher = more binding, comparable within an allelic series); in the test with VAX1 [9], 13 upbm affinity estimate (log intensity, higher = more binding, comparable within an allelic series); in the test with HOXA2 [10] it was 10.7 upbm affinity estimate (log intensity, higher = more binding, comparable within an allelic series); with HOXA4 [11], 11.6 upbm affinity estimate (log intensity, higher = more binding, comparable within an allelic series). Besides, the binding signal was 12.4 upbm affinity estimate (log intensity, higher = more binding, comparable within an allelic series) in the test with HOXA2 [12] and 13 upbm affinity estimate (log intensity, higher = more binding, comparable within an allelic series) with VAX1 [13].
For the sequence TCCCAGGA, the binding signal is 7.82 upbm affinity estimate (log intensity, higher = more binding, comparable within an allelic series) in the test with HOXB4 [1]; 9.51 upbm affinity estimate (log intensity, higher = more binding, comparable within an allelic series) in the test with HOXC9 [14]; 7.66 upbm affinity estimate (log intensity, higher = more binding, comparable within an allelic series) with HOXB4 [5]; 9.58 upbm affinity estimate (log intensity, higher = more binding, comparable within an allelic series) in the test with HOXC9 [15]; 9.57 upbm affinity estimate (log intensity, higher = more binding, comparable within an allelic series) in the test with HOXC9 [16]; 7.2 upbm affinity estimate (log intensity, higher = more binding, comparable within an allelic series) in the test with VAX1 [8]. Further, the binding signal is 9.72 upbm affinity estimate (log intensity, higher = more binding, comparable within an allelic series) in the test with HOXC9 [17]; 7.36 upbm affinity estimate (log intensity, higher = more binding, comparable within an allelic series) in the test with VAX1 [9]; 7.24 upbm affinity estimate (log intensity, higher = more binding, comparable within an allelic series) with VAX1 [13].
In the case of CGGGCTTC, the binding signal with HOXB4 [1] is 7.22 upbm affinity estimate (log intensity, higher = more binding, comparable within an allelic series); in the test with HOXA4 [2] it was 9.75 upbm affinity estimate (log intensity, higher = more binding, comparable within an allelic series); with PAX4 [18], 9.13 upbm affinity estimate (log intensity, higher = more binding, comparable within an allelic series); with PAX4 [19], 8.97 upbm affinity estimate (log intensity, higher = more binding, comparable within an allelic series); with HOXA4 [4] it was 9.66 upbm affinity estimate (log intensity, higher = more binding, comparable within an allelic series); with HOXB4 [5], 7.19 upbm affinity estimate (log intensity, higher = more binding, comparable within an allelic series). In addition, the binding signal was 9.39 upbm affinity estimate (log intensity, higher = more binding, comparable within an allelic series) with MSX2 [20]; 9.21 upbm affinity estimate (log intensity, higher = more binding, comparable within an allelic series) in the test with PAX4 [21]; 9.17 upbm affinity estimate (log intensity, higher = more binding, comparable within an allelic series) in the test with PAX4 [22]; 9.6 upbm affinity estimate (log intensity, higher = more binding, comparable within an allelic series) with HOXA4 [7]; 9.32 upbm affinity estimate (log intensity, higher = more binding, comparable within an allelic series) in the test with MSX2 [23]; 9.09 upbm affinity estimate (log intensity, higher = more binding, comparable within an allelic series) with PAX4 [24]. The binding signal with MSX2 [25] was 9.35 upbm affinity estimate (log intensity, higher = more binding, comparable within an allelic series); with PAX4 [26], 9.24 upbm affinity estimate (log intensity, higher = more binding, comparable within an allelic series); in the test with HOXA4 [11] it was 9.77 upbm affinity estimate (log intensity, higher = more binding, comparable within an allelic series).
